Bioassay records: PubChem, Broad Institute
In the library only some 6.7% were active in any assay of this set; here they are far more common.
C diff HTS – C. difficile growth inhibitors, primary screen, HTS | Clostridium difficile clinical isolate growth, OD600, 24 h; hits give low values | growth activity, negative = inhibition, % at 16 µg/mL (by protocol) | 86,000 tested, 0.25% active;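 active = mean growth activity at or below -80% and every replicate also at or below -80%; inconclusive = mean at or below -80% but some replicate above -80%; inactive = mean growth activity above -80%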;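 note: 0% = DMSO wells and -100% = levofloxacin 16 µg/mL wells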
T cruzi growth-1 – T. cruzi intracellular proliferation inhibitors, primary screen, cell-based, beta-gal Tulahuen parasites, NIH3T3 host, luminescence | 77,000 tested, 5.9% active | T. cruzi beta-gal in NIH3T3, GalScreen luminescence, 90 h | inhibition, % at 8.34 µM;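 active = mean inhibition above about 93%, with at least 55% of replicates each passing it, limit read from the data, passing the limit was not always enough; inconclusive = only one of those two conditions holds; inactive = neither condition holds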
Pf Dd2 growth – P. falciparum Dd2 growth inhibitors, primary screen, SYBR Green fluorescence, single dose replicates. activity change, % at 10 µM. 72 h; hits give low values. 94,000 tested, 2.3% active. AID 1159554, 2015; in the data active = activity change below about -80%; inconclusive = no clear call, values can overlap the other calls
T cruzi growth-2 – T. cruzi intracellular proliferation inhibitors, confirmation, cell-based, NIH3T3 host, beta-gal parasite, luminescence, cherry-pick; 5,600 tested, 72% active; AID 651739, 2012; inhibition, % at 8.35 µM; T. cruzi beta-gal in NIH3T3, GalScreen luminescence, 90 h; shares compounds with T cruzi growth-1;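 active = mean replicate inhibition above about 95% and at least 55% of replicates individually reaching it, limit read from the data; inconclusive = only one of the two criteria is met; inactive = neither criterion is met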
T cruzi growth-3 – inhibitors of intracellular T. cruzi replication, confirmation, NIH3T3 host cells, beta-gal parasites, cherry-pick, set 2; shares compounds with T cruzi growth-1; T. cruzi beta-gal in NIH3T3, GalScreen luminescence, 90 h; inhibition, % at 2.09 µM; 5,600 tested, 21% active;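 active = mean inhibition above about 95%, with at least 55% of replicates also reaching it, limit read from the data; inconclusive = meets just one of the two conditions; inactive = meets neither condition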;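 note: plate controls were neutral control median for no effect and positive control median for full effect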
NIH3T3 tox – cytotoxicity in mouse NIH/3T3 fibroblasts, confirmation, cytotoxicity control for T. cruzi proliferation inhibitor project, cell-based, cherry-pick, single point; AID 651742, 2012; shares compounds with T cruzi growth-1; cytotoxicity (signal decrease), % at 8.35 µM; 5,600 tested, 14% active; NIH/3T3 viability, CellTiter-Glo ATP luminescence, 90 h;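 active = mean signal decrease across replicates above about 35% based on untreated-well scatter, with enough replicates individually passing, limit read from the data; inconclusive = no rule stated though some were filed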;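 note: 0% = median of neutral control wells and 100% = median of positive control wells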
3T3 cytotox 2 – NIH/3T3 fibroblast cytotoxicity, confirmation, cytotoxicity control, cell-based, cherry-pick, single point, set 2. 5,600 tested, 56% active. inhibition, % at 24.9 µM. NIH/3T3 viability, CellTiter-Glo ATP luminescence, 90 h. shares compounds with T cruzi growth-1;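 active = mean loss of cell viability signal at or above a set limit, and enough replicates individually reaching it; inconclusive = meets only the mean limit or only the replicate share; inactive = meets neither condition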;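 note: 0% = median of neutral control wells and 100% = median of positive control wells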
Active calls of the source: *; ? = inconclusive; . = no result shown.

SMILES | C diff HTS | T cruzi growth-1 | Pf Dd2 growth | T cruzi growth-2 | T cruzi growth-3 | NIH3T3 tox | 3T3 cytotox 2
COc1ccc(C#Cc2ccc3c(c2)[C@H]2[C@H](CCN2C(=O)c2ccccc2F)[C@H](CO)N3)cc1 | 47 | ? | -65 | 106* | 99* | 43* | 62*
CCC(=O)N1CCCCN2[C@@H](CO)[C@H](c3ccc(C#Cc4ccccc4F)cc3)[C@@H]2C1 | -9 | 124* | -29 | 109* | 91 | 45* | 104*
CN1C(=O)c2cc(NC(=O)Cc3cccs3)ccc2OC[C@H]2O[C@@H](CC(=O)N[C@@H]3CCN(Cc4ccccc4)C3)CC[C@H]21 | -6 | 90 | . | . | . | . | .
C[C@H](CO)N1C[C@H](C)[C@@H](CN(C)Cc2ccccc2)OCCCC[C@H](C)Oc2ccc(NC(=O)Nc3ccc(C(F)(F)F)cc3)cc2C1=O | 20 | 82 | -39 | . | . | . | .
CC(C)C#Cc1ccc2c(c1)O[C@@H](CN(C)C(=O)c1ccccc1)[C@@H](C)CN([C@@H](C)CO)S2(=O)=O | 2 | 80 | -72 | . | . | . | .
C[C@H](CO)N1C[C@H](C)[C@H](CN(C)S(=O)(=O)c2ccc(Cl)cc2)OCCCC[C@H](C)Oc2ccc(NC(=O)Cc3ccccc3)cc2C1=O | 3 | 105* | -72 | 100* | 109* | -11 | 11
C/C=C/c1ccc([C@H]2[C@H](CO)N3CCCCN(C(=O)Nc4ccc(F)cc4)C[C@@H]23)cc1 | 44 | 90 | -4 | . | . | . | .
C[C@@H]1CCCCO[C@@H](CN(C)C(=O)Nc2ccc3c(c2)OCO3)[C@H](C)CN([C@H](C)CO)C(=O)c2cc(NC(=O)NC3CCCCC3)ccc2O1 | 2 | ? | -59 | 108* | 31 | -13 | -2
COc1ccc2c3c(n(C)c2c1)[C@@H](CO)N(C(=O)CN(C)C)CC31CN(Cc2cccnc2)C1 | . | . | 29 | . | . | . | .
OC[C@H]1[C@@H](c2ccc(C#CC3(O)CCCC3)cc2)[C@@H]2CN(Cc3cccnc3)CCCCN12 | -5 | 114* | -21 | 73 | 3 | 4 | ?
CN1C(=O)c2cc(NC(=O)c3ccccc3Cl)ccc2OC[C@@H]2O[C@H](CC(=O)NCC(F)(F)F)CC[C@H]21 | -2 | 0 | . | . | . | . | .
Cc1ccc(S(=O)(=O)Nc2ccc3c(c2)C(=O)N([C@H](C)CO)C[C@@H](C)[C@@H](CN(C)S(=O)(=O)c2cn(C)cn2)O3)cc1 | 6 | -2 | 28 | . | . | . | .
Cc1ccc(S(=O)(=O)N(C)C[C@H]2Oc3cc(C4=CCCC4)ccc3S(=O)(=O)N([C@@H](C)CO)C[C@@H]2C)cc1 | 4 | . | -50 | . | . | . | .
CCCNC(=O)N(C)C[C@H]1Oc2cc(-c3ccncc3)ccc2S(=O)(=O)N([C@@H](C)CO)C[C@@H]1C | 0 | 97* | -30 | ? | 13 | -17 | ?
CC=Cc1ccc2n(c1=O)C[C@@H]1[C@@H](CO)[C@H](C(=O)N3CCOCC3)N(CC3CC3)[C@H]21 (mixture of isomers) | 2 | 74 | . | . | . | . | .
C[C@H](CO)N1C[C@H](C)[C@H](CN(C)C(=O)Nc2ccc(F)cc2)Oc2ncc(C#Cc3cccc(F)c3)cc2C1=O | 59 | ? | -8 | 90 | 68 | 75* | 105*
COc1ccc2c3c(n(C)c2c1)[C@@H](CO)N(C(=O)c1ccccn1)CC31CN(C(=O)c2ccccn2)C1 | 5 | . | -6 | . | . | . | .
CO[C@@H]1CN(C)C(=O)c2ccc(NC(=O)C3CC3)cc2OC[C@H](C)N(C(=O)Cc2ccccn2)C[C@H]1C | . | 8 | 10 | . | . | . | .
C[C@@H]1CN([C@H](C)CO)C(=O)c2cc(C#Cc3cccc(F)c3)cnc2O[C@H]1CN(C)C(=O)c1ccccc1F | -6 | 104* | -85* | 106* | 44 | 43* | ?
OC[C@@H]1[C@H](c2ccc(-c3cccnc3)cc2)[C@H]2CN(CC3CCOCC3)CCCCN12 | -4 | 97* | -48 | ? | 83 | -9 | 7
O=C(Nc1ccccc1F)N1C[C@@H]2[C@H](c3ccccc31)[C@H](CO)N2C(=O)C1CCOCC1 | -1 | 107* | -79 | -60 | -16 | -7 | -15
Cc1ccc(-c2ccc3c(c2)O[C@H](CN(C)C(=O)Nc2ccc(F)cc2)[C@H](C)CN([C@H](C)CO)S3(=O)=O)cc1 | -5 | 122* | -52 | 110* | 80 | 5 | 66*
COc1cccc(NC(=O)Nc2ccc3c(c2)OC[C@H](C)NC[C@@H](C)[C@@H](OC)CN(C)C3=O)c1 | -1 | 72 | -11 | . | . | . | .
CCCNC(=O)[C@H]1[C@H](CO)[C@H]2Cn3c(cccc3=O)[C@@H]1N2C(=O)C1CCC1 | -1 | 6 | 22 | . | . | . | .
O=C(C[C@@H]1CC[C@H](NS(=O)(=O)c2ccccc2)[C@H](CO)O1)NCCN1CCCCC1 | 0 | 35 | 16 | . | . | . | .
SMILES | C diff HTS | T cruzi growth-1 | Pf Dd2 growth | T cruzi growth-2 | T cruzi growth-3 | NIH3T3 tox | 3T3 cytotox 2
Cc1ccccc1-c1ccc([C@@H]2[C@@H](CO)N3CCCCN(C(=O)Nc4ccccc4)C[C@@H]23)cc1 | 47 | 71 | -63 | . | . | . | .
CCCC#Cc1ccc2c(c1)O[C@H](CN(C)Cc1cncnc1)[C@H](C)CN([C@@H](C)CO)S2(=O)=O | 2 | 40 | -2 | . | . | . | .
C[C@@H]1CN([C@H](C)CO)S(=O)(=O)c2ccc(C3=CCCCC3)cc2O[C@@H]1CN(C)C(=O)C1CCCCC1 | -11 | 127* | -47 | 96* | 92 | 30 | 102*
C[C@H](CO)N1C[C@H](C)[C@@H](CN(C)C(=O)Nc2cccc3ccccc23)OCCCC[C@H](C)Oc2ccc(NC(=O)C3CCCCC3)cc2C1=O | -14 | 64 | -75 | . | . | . | .
C[C@H]1CN([C@@H](C)CO)S(=O)(=O)c2ccc(-c3cccc(F)c3)cc2O[C@@H]1CN(C)C(=O)Nc1cc(F)ccc1F | 10 | 112* | -27 | 106* | 78 | 43* | 86*
CCCC#Cc1ccc([C@@H]2[C@@H](CO)N(C(=O)C3CCOCC3)[C@H]2C#N)cc1 | 2 | 74 | -22 | . | . | . | .
CCCN(C)C[C@@H]1Oc2cc(C#CC3CCCC3)ccc2S(=O)(=O)N([C@@H](C)CO)C[C@@H]1C | 4 | 99* | -79 | 113* | 91 | 23 | 104*
